The values that follow come from paper PMC7862700, “An all-to-all approach to the identification of sequence-specific readers for epigenetic DNA modifications on cytosine”.

Test in all cases: DAPPL (digital affinity profiling via proximity ligation, sequencing); 10 mM Tris-HCl pH 7.5, 50 mM NaCl, 1 mM DTT, 4% glycerol, room temperature, 30 min; GST-TFs on glutathione beads, 16-mer random dsDNA library, 0.1% formaldehyde crosslink after washing; high values mean tight binding
Holding throughout (conditions): protein: recombinant; tags: N-terminal GST; dsDNA, one strand shown

Experiment [1] deals with T1, ERF (Homo sapiens, UniProt P50548 1-548).
T1 sequence: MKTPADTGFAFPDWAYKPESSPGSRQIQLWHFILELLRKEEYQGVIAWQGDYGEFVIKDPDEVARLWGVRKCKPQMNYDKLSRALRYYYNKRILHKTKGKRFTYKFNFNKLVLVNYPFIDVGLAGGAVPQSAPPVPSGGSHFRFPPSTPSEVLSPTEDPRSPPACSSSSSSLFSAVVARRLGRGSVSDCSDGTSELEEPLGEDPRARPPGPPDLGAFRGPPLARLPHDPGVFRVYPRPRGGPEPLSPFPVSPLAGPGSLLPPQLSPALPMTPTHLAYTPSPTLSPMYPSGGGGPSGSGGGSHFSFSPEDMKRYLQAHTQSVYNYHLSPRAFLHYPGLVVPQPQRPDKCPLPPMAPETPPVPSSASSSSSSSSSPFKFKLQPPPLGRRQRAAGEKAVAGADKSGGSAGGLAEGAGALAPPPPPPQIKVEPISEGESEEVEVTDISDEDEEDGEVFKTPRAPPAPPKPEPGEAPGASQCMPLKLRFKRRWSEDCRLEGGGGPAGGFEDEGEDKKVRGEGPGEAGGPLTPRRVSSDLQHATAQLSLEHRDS
An outline of the steps: (§1)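 A tag-only sample was pooled with DNA-barcoded human transcription factors that had been expressed in yeast as GST fusions and captured on glutathione beads. The pools were incubated for 30 min at room temperature with 200 nmole of a random double-stranded 16-mer DNA library in Tris/NaCl/DTT/glycerol buffer, then washed, crosslinked with 0.1% formaldehyde, proximity-ligated (BsaI/T4 ligase, 1 h, 37 °C), PCR-amplified and sequenced on an Illumina NextSeq500. Binding signal is each hexamer's read frequency for a factor divided by its frequency for the tag-only sample.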

For experiment [2], the target named is T2, ETV3L (Homo sapiens, UniProt Q6ZN32 1-361).
T2 sequence: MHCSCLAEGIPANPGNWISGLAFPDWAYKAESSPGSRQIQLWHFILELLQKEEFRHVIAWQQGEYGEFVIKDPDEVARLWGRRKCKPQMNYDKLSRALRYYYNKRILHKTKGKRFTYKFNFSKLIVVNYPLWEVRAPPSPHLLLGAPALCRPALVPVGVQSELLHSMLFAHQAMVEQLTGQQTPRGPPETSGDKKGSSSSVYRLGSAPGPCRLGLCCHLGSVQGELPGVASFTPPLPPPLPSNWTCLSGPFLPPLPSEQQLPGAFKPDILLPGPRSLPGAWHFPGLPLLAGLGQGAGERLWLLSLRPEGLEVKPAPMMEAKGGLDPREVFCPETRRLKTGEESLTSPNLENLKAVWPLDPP
An outline of the steps: as §1

Experiment [3] deals with T3, ETS2 (Homo sapiens, UniProt P15036 1-469).
T3 sequence: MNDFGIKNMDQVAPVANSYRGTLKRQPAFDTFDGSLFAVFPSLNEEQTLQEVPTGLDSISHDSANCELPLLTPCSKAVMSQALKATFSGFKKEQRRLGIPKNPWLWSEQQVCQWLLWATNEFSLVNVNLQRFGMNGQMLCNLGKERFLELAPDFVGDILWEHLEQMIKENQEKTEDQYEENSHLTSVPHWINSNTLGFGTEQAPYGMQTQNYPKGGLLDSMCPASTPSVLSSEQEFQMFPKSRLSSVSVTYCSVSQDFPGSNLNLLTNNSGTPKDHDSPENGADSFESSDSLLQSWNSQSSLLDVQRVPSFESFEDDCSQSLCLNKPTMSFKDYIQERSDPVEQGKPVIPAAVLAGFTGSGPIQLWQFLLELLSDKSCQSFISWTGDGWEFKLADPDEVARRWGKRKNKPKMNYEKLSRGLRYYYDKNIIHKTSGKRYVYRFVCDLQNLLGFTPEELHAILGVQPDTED
An outline of the steps: as §1

In experiment [4] the target is T4, SPDEF (Homo sapiens, UniProt O95238 1-335).
T4 sequence: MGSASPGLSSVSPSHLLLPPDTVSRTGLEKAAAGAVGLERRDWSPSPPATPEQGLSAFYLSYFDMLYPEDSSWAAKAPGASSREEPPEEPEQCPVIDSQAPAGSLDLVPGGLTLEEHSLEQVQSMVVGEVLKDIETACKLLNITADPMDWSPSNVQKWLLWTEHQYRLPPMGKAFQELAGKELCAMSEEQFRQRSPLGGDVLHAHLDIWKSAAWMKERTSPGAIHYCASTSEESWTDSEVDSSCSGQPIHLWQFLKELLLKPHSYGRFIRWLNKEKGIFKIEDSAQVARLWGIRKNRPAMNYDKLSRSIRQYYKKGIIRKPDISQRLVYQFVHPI
An outline of the steps:
as §1

The target of experiment [5] is T5, ETV7 (Homo sapiens, UniProt Q9Y603 1-341).
T5 sequence: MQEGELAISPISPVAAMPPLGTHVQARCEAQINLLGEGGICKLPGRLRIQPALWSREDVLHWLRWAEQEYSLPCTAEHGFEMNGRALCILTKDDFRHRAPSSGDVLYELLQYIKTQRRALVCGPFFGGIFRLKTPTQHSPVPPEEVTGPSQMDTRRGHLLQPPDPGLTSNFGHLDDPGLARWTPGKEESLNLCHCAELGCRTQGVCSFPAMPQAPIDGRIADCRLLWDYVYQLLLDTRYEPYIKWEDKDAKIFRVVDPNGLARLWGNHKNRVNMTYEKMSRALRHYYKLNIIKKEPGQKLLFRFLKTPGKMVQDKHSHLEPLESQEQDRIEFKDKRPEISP
An outline of the steps: as §1

Experiment [6] concerns the target T6, ELF5 (Homo sapiens, UniProt Q9UKW6-2 1-255).
T6 sequence: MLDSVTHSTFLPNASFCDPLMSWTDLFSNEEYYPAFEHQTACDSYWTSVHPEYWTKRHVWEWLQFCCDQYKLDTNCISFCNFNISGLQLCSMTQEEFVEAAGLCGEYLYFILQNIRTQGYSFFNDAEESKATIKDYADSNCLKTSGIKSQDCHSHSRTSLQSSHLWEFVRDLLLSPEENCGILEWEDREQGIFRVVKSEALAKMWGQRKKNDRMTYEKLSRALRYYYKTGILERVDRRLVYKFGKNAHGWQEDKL
An outline of the steps: as §1

The target in experiment [7] is T7, ETV3 (Homo sapiens, UniProt P41162-2 1-143).
T7 sequence: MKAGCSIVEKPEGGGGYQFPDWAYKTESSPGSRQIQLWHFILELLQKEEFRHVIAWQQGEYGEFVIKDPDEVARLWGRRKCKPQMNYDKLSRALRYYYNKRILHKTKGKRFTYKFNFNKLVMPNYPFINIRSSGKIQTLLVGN
The method, boiled down: as §1

The target in experiment [8] is ETV6 (Homo sapiens, UniProt P41212 1-452). The method, boiled down:
as §1

Sequence of ETV6 (P41212 whole entry): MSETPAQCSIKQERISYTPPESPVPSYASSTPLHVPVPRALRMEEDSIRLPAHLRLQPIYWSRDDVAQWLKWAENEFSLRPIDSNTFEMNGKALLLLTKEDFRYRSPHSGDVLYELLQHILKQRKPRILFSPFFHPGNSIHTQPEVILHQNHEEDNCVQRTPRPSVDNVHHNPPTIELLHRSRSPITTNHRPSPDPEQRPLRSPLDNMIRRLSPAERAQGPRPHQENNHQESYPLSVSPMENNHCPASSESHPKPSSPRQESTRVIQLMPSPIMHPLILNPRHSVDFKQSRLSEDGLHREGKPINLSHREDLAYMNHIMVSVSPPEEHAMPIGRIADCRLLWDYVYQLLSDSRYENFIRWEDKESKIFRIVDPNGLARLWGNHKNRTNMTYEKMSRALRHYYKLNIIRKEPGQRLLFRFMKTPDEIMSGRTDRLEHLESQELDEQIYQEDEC

As for TCCTCT, the binding signal in experiment [1] was 1.68 fold enrichment (6-mer frequency, TF over GST control); in experiment [2], 1.74 fold enrichment (6-mer frequency, TF over GST control); in experiment [3], 1.67 fold enrichment (6-mer frequency, TF over GST control); in experiment [4], 1.58 fold enrichment (6-mer frequency, TF over GST control); in experiment [5] it was 1.67 fold enrichment (6-mer frequency, TF over GST control); in experiment [6], 2.15 fold enrichment (6-mer frequency, TF over GST control). For the same sequence, the binding signal in experiment [7] was 1.63 fold enrichment (6-mer frequency, TF over GST control); in experiment [8], 1.64 fold enrichment (6-mer frequency, TF over GST control).
Regarding GGTTTC, the binding signal in experiment [1] was 1.49 fold enrichment (6-mer frequency, TF over GST control); in experiment [2], 1.52 fold enrichment (6-mer frequency, TF over GST control); in experiment [3], 1.52 fold enrichment (6-mer frequency, TF over GST control); in experiment [4] it was 1.55 fold enrichment (6-mer frequency, TF over GST control); in experiment [5], 1.38 fold enrichment (6-mer frequency, TF over GST control); in experiment [6] it was 1.52 fold enrichment (6-mer frequency, TF over GST control). Further, the binding signal in experiment [7] was 1.46 fold enrichment (6-mer frequency, TF over GST control); in experiment [8] it was 1.51 fold enrichment (6-mer frequency, TF over GST control).
TCTGAC: the binding signal in experiment [1] was 1.21 fold enrichment (6-mer frequency, TF over GST control); in experiment [2], 1.04 fold enrichment (6-mer frequency, TF over GST control); in experiment [3] it was 1.2 fold enrichment (6-mer frequency, TF over GST control); in experiment [4], 1.14 fold enrichment (6-mer frequency, TF over GST control); in experiment [5], 1.22 fold enrichment (6-mer frequency, TF over GST control); in experiment [6], 1.2 fold enrichment (6-mer frequency, TF over GST control). The binding signal in experiment [7] is 1.18 fold enrichment (6-mer frequency, TF over GST control); in experiment [8], 1.27 fold enrichment (6-mer frequency, TF over GST control).
Consider CGAACA, for which the binding signal in experiment [1] is 1.17 fold enrichment (6-mer frequency, TF over GST control); in experiment [2], 1.13 fold enrichment (6-mer frequency, TF over GST control); in experiment [3], 1.22 fold enrichment (6-mer frequency, TF over GST control); in experiment [4] it was 1.1 fold enrichment (6-mer frequency, TF over GST control); in experiment [5], 1.2 fold enrichment (6-mer frequency, TF over GST control); in experiment [6] it was 1.05 fold enrichment (6-mer frequency, TF over GST control). The binding signal in experiment [7] was 1.15 fold enrichment (6-mer frequency, TF over GST control); in experiment [8], 1.19 fold enrichment (6-mer frequency, TF over GST control).
Regarding TCAAGG, the binding signal in experiment [1] is 1.09 fold enrichment (6-mer frequency, TF over GST control); in experiment [2], 1.03 fold enrichment (6-mer frequency, TF over GST control); in experiment [3], 1.04 fold enrichment (6-mer frequency, TF over GST control); in experiment [4], 1.12 fold enrichment (6-mer frequency, TF over GST control); in experiment [5], 1.17 fold enrichment (6-mer frequency, TF over GST control); in experiment [6] it was 1.14 fold enrichment (6-mer frequency, TF over GST control). Moreover, the binding signal in experiment [7] was 1.12 fold enrichment (6-mer frequency, TF over GST control); in experiment [8], 1.14 fold enrichment (6-mer frequency, TF over GST control).
On to TTGAGC, for which the binding signal in experiment [1] is 1.04 fold enrichment (6-mer frequency, TF over GST control); in experiment [2], 1.06 fold enrichment (6-mer frequency, TF over GST control); in experiment [3], 1.03 fold enrichment (6-mer frequency, TF over GST control); in experiment [4], 1.02 fold enrichment (6-mer frequency, TF over GST control); in experiment [5], 1.1 fold enrichment (6-mer frequency, TF over GST control); in experiment [6], 1 fold enrichment (6-mer frequency, TF over GST control). The binding signal is 1 fold enrichment (6-mer frequency, TF over GST control) in experiment [7] and 1.08 fold enrichment (6-mer frequency, TF over GST control) in experiment [8].
